From PubChem BioAssay (NCI) come the findings set out here.

Structures are written as SMILES. Compounds without any hit were thinned out: in the full panel of roughly 83,000, 20% have a hit.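 Percent growth is the endpoint: 0 to 100 indicates growth inhibition (40 means 60% inhibition), 0 means no net growth, and negative values indicate cell death.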 Values without a mark were called inactive. Active and inactive are the calls of the source. Rule for the calls: active = growth percent below 10; inactive = the rest.

Among the test systems are SK-MEL-2 melanoma; EKVX NSCLC; SN12C renal; UO-31 renal; TK-10 renal; ACHN renal; CAKI-1 renal; A498 renal; CCRF-CEM leukemia; MOLT-4 leukemia; SR leukemia; RPMI-8226 leukemia; OVCAR-8 ovarian; OVCAR-5 ovarian; SK-OV-3 ovarian; IGROV1 ovarian; OVCAR-3 ovarian; HS 578T breast; NCI/ADR-RES ovarian.
Experiment in all cases: NCI-60 one-dose screen, 48 h (100 = growth as untreated, 0 = no growth, -100 = all killed)
Details in all cases: 10 µM unless noted

`C=C(C)[C@@H]1CC[C@]2(C)[C@H](CC[C@@H]3[C@@H]([C@@](C)(O)CCC=C(C)C)CC[C@]32C)[C@@]1(C)CCC(=O)O`: the growth with SK-MEL-2 melanoma was -41.6% [100 µM] (active); in the assay with EKVX NSCLC it was 8.69% [100 µM] (active); with SN12C renal, -64.2% [100 µM] (active); in the assay with UO-31 renal it was -93.1% [100 µM] (active); in the assay on TK-10 renal, 18.1% [100 µM]; in the assay on ACHN renal, 6.72% [100 µM] (active). Also, the growth in the assay on CAKI-1 renal is 2.11% [100 µM] (active); with A498 renal, -20.2% [100 µM] (active); in the assay on CCRF-CEM leukemia it was 0.565% [100 µM] (active); in the assay with MOLT-4 leukemia it was -0.176% [100 µM] (active); in the assay on SR leukemia, 21.4% [100 µM]; in the assay with RPMI-8226 leukemia, 0.565% [100 µM] (active). Also, the growth with OVCAR-8 ovarian was 14.8% [100 µM]; in the assay with OVCAR-5 ovarian, 3.52% [100 µM] (active); in the assay on SK-OV-3 ovarian, 18.4% [100 µM]; in the assay on IGROV1 ovarian, -24.2% [100 µM] (active); in the assay with OVCAR-3 ovarian, -70.2% [100 µM] (active); with HS 578T breast, -16.7% [100 µM] (active). Besides, the growth in the assay with NCI/ADR-RES ovarian was 6.42% [100 µM] (active).

In the case of `CC(C)[C@H]1CCC2=C3CC[C@]45OC(=O)[C@@]6(CCC(C)(C)C[C@H]64)CC[C@@]5(C)[C@]3(C)CC[C@@]21C`, the growth was 74.9% [100 µM] in the assay on SK-MEL-2 melanoma; 88.3% [100 µM] in the assay on EKVX NSCLC; 70.6% [100 µM] in the assay on SN12C renal; 67.9% [100 µM] in the assay on UO-31 renal; 101% [100 µM] with TK-10 renal; 72.4% [100 µM] in the assay on ACHN renal. The growth in the assay with CAKI-1 renal is 53.7% [100 µM]; in the assay with A498 renal, 103% [100 µM]; in the assay with CCRF-CEM leukemia it was 49.7% [100 µM]; in the assay on MOLT-4 leukemia, 26.5% [100 µM]; with SR leukemia, 60.3% [100 µM]; with RPMI-8226 leukemia, 58.2% [100 µM]. For the same compound, the growth in the assay on OVCAR-8 ovarian was 70.3% [100 µM]; in the assay with OVCAR-5 ovarian it was 107% [100 µM]; in the assay on SK-OV-3 ovarian, 75.3% [100 µM]; in the assay on IGROV1 ovarian it was 61% [100 µM]; with OVCAR-3 ovarian, 80.2% [100 µM]; in the assay on HS 578T breast, 61.6% [100 µM]. Moreover, the growth with NCI/ADR-RES ovarian is 81.9% [100 µM].

For `C[C@H]1[C@H](C)CC[C@]2(COC(=O)CCC(=O)O)CC[C@]3(C)C(=CC[C@@H]4[C@@]5(C)CCCNC(C)(C)[C@@H]5CC[C@]43C)[C@H]12`, the growth in the assay on SK-MEL-2 melanoma is 55.6% [100 µM]; in the assay on EKVX NSCLC, 71.5% [100 µM]; with SN12C renal, 65% [100 µM]; in the assay on UO-31 renal, 65.4% [100 µM]; with TK-10 renal, 81.3% [100 µM]; with ACHN renal, 60.2% [100 µM]. Further, the growth with CAKI-1 renal was 54.1% [100 µM]; in the assay on A498 renal it was 70.3% [100 µM]; in the assay with CCRF-CEM leukemia, 73.5% [100 µM]; with MOLT-4 leukemia it was 46% [100 µM]; with SR leukemia, 80.4% [100 µM]; in the assay on RPMI-8226 leukemia it was 59.7% [100 µM]. In addition, the growth is 69.8% [100 µM] with OVCAR-8 ovarian; 88.5% [100 µM] in the assay with OVCAR-5 ovarian; 65.2% [100 µM] in the assay with SK-OV-3 ovarian; 54.9% [100 µM] with IGROV1 ovarian; 75.4% [100 µM] with OVCAR-3 ovarian; 41.8% [100 µM] in the assay on HS 578T breast. Besides, the growth in the assay on NCI/ADR-RES ovarian was 71.8% [100 µM].

In the case of `N#C/C(C(=O)c1ccccc1)=C1/C(=O)Nc2ccccc21`, the growth with SK-MEL-2 melanoma is 106%; in the assay with EKVX NSCLC, 99.4%; with SN12C renal, 93.1%; in the assay with UO-31 renal, 73.4%; with TK-10 renal, 118%; in the assay on ACHN renal, 98%. For the same compound, the growth in the assay with CAKI-1 renal was 78.8%; with A498 renal, 89%; in the assay with CCRF-CEM leukemia, 103%; in the assay on MOLT-4 leukemia, 90.4%; with SR leukemia it was 112%; with RPMI-8226 leukemia, 112%. The growth in the assay on OVCAR-8 ovarian is 97.2%; in the assay on OVCAR-5 ovarian, 101%; in the assay with SK-OV-3 ovarian it was 85.3%; with IGROV1 ovarian it was 86.1%; with OVCAR-3 ovarian it was 108%; in the assay on HS 578T breast, 91.4%. Moreover, the growth in the assay with NCI/ADR-RES ovarian is 103%.

Take `CCCCNC(=O)NS(=O)(=O)Cc1ccccc1`: the growth with SK-MEL-2 melanoma was 119%; in the assay on EKVX NSCLC it was 122%; in the assay on SN12C renal it was 113%; with UO-31 renal it was 82.8%; with TK-10 renal, 118%; in the assay on ACHN renal, 106%. The growth with CAKI-1 renal was 100%; with A498 renal, 110%; with CCRF-CEM leukemia, 93.1%; with MOLT-4 leukemia, 97.5%; in the assay with SR leukemia it was 108%; in the assay with RPMI-8226 leukemia, 95.8%. Further, the growth in the assay with OVCAR-8 ovarian was 100%; with OVCAR-5 ovarian, 108%; with SK-OV-3 ovarian it was 107%; with IGROV1 ovarian, 97.3%; with OVCAR-3 ovarian, 109%; in the assay on HS 578T breast, 107%.

`O=C1CC(c2ccccc2)Cc2nc3ccc(Cl)cc3cc21` (stereo not given): the growth in the assay with SK-MEL-2 melanoma was 57.1%; with EKVX NSCLC, 30.2%; in the assay with SN12C renal, 28.3%; with UO-31 renal it was 35%; in the assay with TK-10 renal it was 71.2%; in the assay on ACHN renal, 30.8%. The growth was 29.2% in the assay on CAKI-1 renal; -17.4% (active) in the assay on A498 renal; 10.4% in the assay on CCRF-CEM leukemia; 11.6% with MOLT-4 leukemia; 13% with SR leukemia; 29.7% in the assay on RPMI-8226 leukemia. The growth in the assay with OVCAR-8 ovarian is 22.4%; with OVCAR-5 ovarian, 26.4%; in the assay on SK-OV-3 ovarian it was 47.2%; with IGROV1 ovarian, 16.5%; with OVCAR-3 ovarian it was -29.1% (active).

Turning to `CCOC(=O)c1cc(C(=O)c2ccc(OC)c(OC)c2)n2ccc(-c3ccccn3)cc12`, the growth is 70.9% in the assay with SK-MEL-2 melanoma; 92.2% in the assay with EKVX NSCLC; 60.6% with SN12C renal; 76.3% with UO-31 renal; 55.4% in the assay with TK-10 renal; 30% in the assay with ACHN renal. Also, the growth in the assay on CAKI-1 renal was 78.7%; with A498 renal it was 42.1%; in the assay on CCRF-CEM leukemia, 111%; with MOLT-4 leukemia it was 124%; with SR leukemia, 75.8%; in the assay on RPMI-8226 leukemia it was 72.9%. Besides, the growth was 37% with OVCAR-8 ovarian; 84% with OVCAR-5 ovarian; 6.14% (active) in the assay with SK-OV-3 ovarian; 54.7% with IGROV1 ovarian; 78.5% in the assay on OVCAR-3 ovarian; 64.2% with HS 578T breast. The growth in the assay on NCI/ADR-RES ovarian was 65.6%.
